# Experimental data: PubChem BioAssay AID662 (National Center for Advancing Translational Sciences (NCATS), 2007)
# The whole screen tested about 71,000 compounds, of which about 1,800 (2.5%) were called active. Roughly 26% stayed inconclusive and do not appear here. The sample as a whole holds a higher share of actives than the screen did. Unmarked numbers belong to inactive results. The call rests on the fitted dose curve; in most records, active means well fitted activation curve with a large enough effect in the signal ratio, with a control signal flat (not every such curve was filed as active); inconclusive means small, poorly fitted or top-dose-only effect, or effect the other way, or a change in a side signal; inactive means flat fitted curve, though single readings scatter; the % refers to the signal ratio.
# Experiment: Cell signaling CRE-BLA (Fsk stim); on activity change, negative = inhibition: % of control where 0% means no effect
# Conditions: CHO CRE-bla reporter (cAMP response element driving beta-lactamase), forskolin EC10, beta-lactamase ratio; series mostly up to 38.2 µM; activity change, negative = inhibition: at the top concentration
# Summary of the method: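 CHO CRE-bla cells, overnight plating in Opti-MEM with 0.5% dialyzed FBS; cpd titration + EC10 NKH 477, 3 h 37 °C; CCF4 2 h RT; ex 405/em 460 vs 530 ratio → %Activity, AC50.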
# Potency means the concentration at half of the fitted maximal effect.
SMILES,"activity change, negative = inhibition [%]",Potency
CCOC(=O)C1CCN(C(=O)c2oc3ccc(S(=O)(=O)N4CCCCCC4)cc3c2C)CC1,-4.03,
O=C(Nc1ccccc1N1CCCCC1)c1ccc2nccnc2c1,,10 µM (active)
CC1CN(c2cc(=O)n(Cc3ccc(F)cc3)c(=O)[nH]2)CC(C)O1 (configuration not stated),-4.71,
CC(=O)Nc1nc(C)c(Cc2ccccc2)c(=O)[nH]1,6.88,
COc1ccccc1NC(=O)CSc1nnc(-c2ccoc2C)n1CCc1ccccc1,-0.23,
CSc1ncccc1C(=O)OCC(=O)N1CCOCC1,-3.86,
Cc1nc(N2CCCC2C(=O)O)c2oc3ccccc3c2n1 (configuration not stated),14.5,
CCCCN(C)C(=O)c1ccc2c(c1)N(CC)C(=O)c1ccccc1S2(=O)=O,1.07,
N#Cc1c(NC(=O)CSc2nc3ccccc3c(=O)n2Cc2ccco2)sc2c1CCCC2,-3.2,
CCCC[C@@H]1C[C@H]1C(NC(=O)c1ccco1)c1ccc(C(=O)OC)cc1 (some centres not stated),4.18,
C/C=C1\C(=O)C[C@@H]2[C@@H]3CCC4=CC(=O)CC[C@@]4(C)[C@H]3CC[C@@]12C,11.9,
CCOc1cc2[nH]c(=S)n(CCCN3CCCC3=O)c(=O)c2cc1OCC,0.0831,
COc1cccc(-n2c(SCC(=O)NC3CCCCC3)nc3n[nH]c(C)c3c2=N)c1,,5.01 µM (active)
Cc1cc(C(=O)O)ccc1[N+](=O)[O-],-16.5,
CCc1nc(Nc2ccc3nccnc3c2)c2oc3ccccc3c2n1,,0.794 µM (active)
COc1ccc(-c2nc(-c3ccccc3)no2)c(OC)c1,-11.5,
COC(=O)[C@@]1(Cc2ccccc2)[C@H]2c3cc(C(=O)N(C)C)n(CCSCCO)c3C[C@H]2CN1C(=O)c1ccccc1,-10.9,
CC(=O)Oc1cccc(N2C(=O)C3CC=C(Cl)CC3C2=O)c1 (configuration not stated),10.5,
C[N+](C)(CCCCCC[N+](C)(C)CCCN1C(=O)c2cccc3cccc(c23)C1=O)CCCN1C(=O)c2cccc3cccc(c23)C1=O,2.5,
CCn1cc(C(=O)NCC2COc3ccccc3O2)c2cc(OC)c(OC)cc2c1=O (configuration not stated),,1.58 µM (active)
CCOC(=O)c1c(-n2cnnn2)sc(C)c1C,12.6,
CCCOc1ccc(C2c3c(oc4cc(C)c(C)cc4c3=O)C(=O)N2CCCN2CCOCC2)cc1 (configuration not stated),6.61,
